# Measured values: article PMC5540273 (PLoS ONE, 2017)
# Tests used:
# GRK3 = tested on: T1, GRK3
# T1 construct: gene ADRBK2
# HASPIN = tested on: T2, HASPIN
# T2 construct: gene GSG2
# IKK-beta = tested on: T3, IKK-beta
# T3 construct: gene IKBKB
# IKK-epsilon = tested on: T4, IKK-epsilon
# T4 construct: gene IKBKE
# [1] = tested on: JAK3(JH1domain-catalytic)
# LOK = tested on: T5, LOK
# T5 construct: gene STK10
# 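Note: kd values determined as follow-up on hits from a single-replicate KINOMEscan panel screen.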
structure (smiles),measurement,setting,value
Cn1cncc1C(=O)NC1CCN(c2ccnc(Nc3ccc(F)cc3)n2)C1 (stereo not shown) [GSK1379717],Kd,FLT4,> 10 µM
COC(=O)C(Cc1ccccc1)NC(=O)NC1CCN(c2ccnc(Nc3ccc(F)cc3)n2)C1 (stereo not shown) [GSK1379714],Kd,GRK1,> 10 µM
CNc1nc(-c2ccc3c(N)n[nH]c3c2)cc(N2C[C@@H](C(=O)Nc3ccccc3)CC[C@H]2C)n1 [GSK2298859],Kd,GRK1,> 10 µM
CS(=O)(=O)CCNCc1nc(-c2ccc3ncnc(Nc4ccc(OCc5ccccc5)c(Cl)c4)c3c2)cs1.Cl [GW582764],Kd,GRK3,> 10 µM
CC(C)c1cc(-c2ccc3c(N)n[nH]c3c2)nc(N)n1 [GSK2250882],Kd,HASPIN,0.2 µM
COc1cccc(NC(=O)Nc2ccc(C)c(-c3ccc(C(=O)Nc4ccncc4)cc3)c2)c1 [GSK1398474],Kd,IKK-beta,> 10 µM
COc1ccc(Nc2nccc(N3CCC(NC(=O)C(C)c4ccc(Cl)cc4)CC3)n2)cc1 (stereo not shown) [GSK1379812],Kd,IKK-epsilon,> 10 µM
same,Kd,LATS2,> 10 µM
FC(F)(F)c1ccccc1-c1cc(-c2c[nH]nc2-c2ccccn2)ccn1 [GW679396],Kd,IKK-epsilon,> 10 µM
Cl.Cl.Cl.N#Cc1ccc(CCNc2nccc(-c3cccc(CN4CCNCC4)c3)n2)cc1 [GSK2137462],Kd,INSR,> 10 µM
COc1cccc(C2=C(Nc3cc(Cl)c(O)c(Cl)c3)C(=O)NC2=O)c1 [SB-390767],Kd,[1],0.12 µM
Cc1c(Cn2c(C)c(C)n3c(=O)cc(N4CCOCC4)nc23)cccc1C(F)(F)F [GSK2328680],Kd,LATS1,> 10 µM
CCn1c(-c2c(N)noc2C)nc2cnccc21 [SB-737856],Kd,LIMK2,> 10 µM
CC(=O)c1c(C)c2cnc(Nc3ccc(N4CCNCC4)cn3)nc2n(C2CCCC2)c1=O,Kd,LIMK2,> 10 µM
CS(=O)(=O)Cc1ccc(Nc2nccc(-c3c(-c4cccc(NC(=O)C5CCCCC5)c4)nn4ncccc34)n2)cc1 [GSK350559],Kd,LOK,0.36 µM
Cc1ccc(NC(=O)c2ccc(Cl)cc2)cc1-c1ccc(C(=O)Nc2ccncc2)cc1 [GSK1398467],Kd,LRRK2,> 10 µM
